Measurements published in PubChem BioAssay AID1053197 (The Scripps Research Institute Molecular Screening Center, 2014).
About 2,600 (0.7%) of roughly 370,000 compounds were called active.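 The calls were made as follows: active = inhibition above a cutoff: mean of compounds within the control limits plus 3 SD of those (cut at about 17% in these data); inactive = the rest.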 The entries come from a sample that favours actives as a whole.

target: Sialate O-acetylesterase (Homo sapiens) (UniProt Q9HAT2); assay: blockers of sialate O-acetylesterase activity-probe labeling – biochemical, fluorescence polarization, FP-Rh probe, 1536-well HTS, primary screen (AID 1053197); conditions: SIAE FP-Rh probe binding, at 9.66 µM, active compounds read high;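 also: 0% = plate median of compound wells and 100% = probe without SIAE protein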
Sequence (Q9HAT2 whole entry, looked up): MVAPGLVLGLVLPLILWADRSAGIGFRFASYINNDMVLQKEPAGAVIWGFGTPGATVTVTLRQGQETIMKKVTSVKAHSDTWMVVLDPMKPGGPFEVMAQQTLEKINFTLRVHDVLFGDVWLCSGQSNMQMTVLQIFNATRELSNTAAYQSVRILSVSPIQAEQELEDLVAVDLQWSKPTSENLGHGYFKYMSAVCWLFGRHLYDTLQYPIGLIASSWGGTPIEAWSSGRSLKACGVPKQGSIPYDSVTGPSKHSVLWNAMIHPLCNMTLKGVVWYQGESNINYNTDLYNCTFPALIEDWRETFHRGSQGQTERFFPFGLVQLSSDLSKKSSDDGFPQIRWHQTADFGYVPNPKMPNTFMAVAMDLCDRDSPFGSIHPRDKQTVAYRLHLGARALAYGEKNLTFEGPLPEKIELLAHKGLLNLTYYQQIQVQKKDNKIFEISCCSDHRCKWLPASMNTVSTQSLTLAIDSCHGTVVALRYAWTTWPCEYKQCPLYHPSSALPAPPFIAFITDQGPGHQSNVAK

inhibition, active:
COc1ccc(C2OCC3(CO2)SC(=O)NC3=O)cc1OC (configuration not stated) 17.2%
COc1ccc(C2C(C(C)=O)=C(O)C(=O)N2CCc2c[nH]c3ccccc23)cc1 (configuration not stated) 18.4%
CC(C)(O)C#Cc1ccc(C(=O)N2CCC(C(N)=O)(N3CCCCC3)CC2)cc1 22.5%
CCOC(=O)/C(N=Nc1cc(C(=O)O)cc(C(=O)O)c1)=C(\O)CCl 21.9%
Oc1ccc2ccc3cccc[n+]3c2c1 17.1%
CCOc1ccc(Nc2nc(Cc3nnc(SCC(=O)NC4CCCC4)n3C)cs2)cc1 19.1%
O=C(O)c1ccccc1N=N/C(=N/Nc1cc(S(=O)(=O)O)ccc1O)c1ccccc1 28.9%
C/C=C/c1ccc(OCC(=O)OCC(=O)Nc2c(C)nn(-c3ccccc3)c2C)c(OC)c1 18.3%
COC(=O)C1=C(NC(=O)C(C)(C)C)CCS1 17.4%
CCOc1ccc(Cn2c(SCCCCC#N)nc3c2c(=O)n(C)c(=O)n3C)cc1OCC 25.8%
C=CCN1C(=O)[C@@H](CC(=O)NCC2CCCCC2)[C@]2(C(=O)OC)CCCCC=C12 20.8%
COCCNC(=O)Nc1ccc2nc(-c3ccco3)c(-c3ccco3)nc2c1 37.3%
COc1ccc2nc(Nc3nc4cc5c(cc4s3)OCCO5)sc2c1 21.1%
CC(=O)Nc1cccc([N+](=O)[O-])c1 19.3%
Cn1c(NN)nc2sc3c(c2c1=O)CCC3 41.8%
Cc1cc2ccccn2c1C(=O)c1cccc(F)c1 18.5%
CCOc1cc(N2CCOCC2)c(OCC)cc1NC(=O)COc1cccc2cccnc12 25.5%
Nc1ncnc2c1ncn2[C@@H]1O[C@H](C(=O)NCC(F)(F)F)[C@@H](O)[C@H]1O 51.2%
CCOc1ccccc1Nc1ccc(C(=O)O)cc1[N+](=O)[O-] 17.1%
COCCOC(=O)c1sc(=S)n(CCOC)c1N 35.8%

inhibition, inactive:
O=C(CSc1nc2c(c(=O)[nH]1)CCCC2)N1CCCCC1 1.16%
CN(C(=O)COc1nnc(-c2cccs2)c(-c2cccs2)n1)c1ccccc1 -4.55%
Cc1ccc(C)c(NC(=O)NNC(=O)c2ccc3ccccc3c2O)c1 13.1%
COCCNC(=O)c1cc2c(Br)ccc(Br)c2nc1N -3.42%
CCC(Oc1ccccc1)C(=O)OCC(=O)Nc1c(C)nn(-c2ccccc2)c1C (configuration not stated) 5.85%
Cc1nc2ccc(S(=O)(=O)NC(C(=O)N3CCCCCC3)C(C)C)cc2s1 (configuration not stated) -3.13%
CCOC(=O)CNC(=O)CSc1ccc2nnc(-c3cccnc3)n2n1 0.77%
CCOC(=O)[C@]12CCCC=C1N(CCCOC)C(=O)[C@@H]2CC(=O)N1CCOCC1 -6.36%
O=C(NCc1ccc(Cl)cc1)C1CCCN(c2nc3ccccc3o2)C1 (configuration not stated) 1.99%
COC(=O)CN1C(=O)C(O)=C(C(C)=O)C1c1ccc([N+](=O)[O-])cc1 (configuration not stated) -9.46%
Nc1ncnc2c1ncn2[C@@H]1O[C@H](C(=O)N[C@@H](CCc2ccccc2)C(=O)NCC(=O)N2CCOCC2)[C@@H](O)[C@H]1O 2.34%
CC(C)(C)NC(=O)C(c1cccnc1)N(C(=O)c1cnco1)c1ccc(C(C)(C)C)cc1 (configuration not stated) 2.03%
CC(NCc1cccs1)C(=O)Nc1cc(Cl)cc(Cl)c1 (configuration not stated) 8.74%
CCC[C@H]1C(=O)CC[C@@]23CCCN2C(=O)CCC[C@@H]13 -0.79%
COc1ccc2[nH]c3c(C)c4cc[n+](C)cc4c(C)c3c2c1 3.4%
C=CS(=O)(=O)N(Cc1nnn(Cc2ccccc2)c1Br)[C@H](C(=O)OC)C(C)C 2.36%
CC(C)CNC(=O)OCc1cn(Cc2ccc(F)cc2)nn1 -8.33%
Cc1ccc(NC(=O)Nc2cc(C)nn2-c2ccccc2)cc1 0.39%
Cc1cc(C)n2ncc(C(=O)Nc3ccc4c(c3)OCCO4)c2n1 13.6%
COc1cccc(/C=C2\CC3(OC(C)=O)CCCN2C3)c1 (configuration not stated) 5.6%
CCOC(=O)N1CCN(C(=O)C[C@H]2C[C@@]3(C(=O)OC)C(=C[C@H](C(C)(C)C)O[C@@H]3C)N(Cc3ccc(Cl)cc3Cl)C2=O)CC1 4.46%
COc1cccc(N2CCN(CC(=O)N(C)Cc3ccc(F)cc3)CC2)c1 1.64%
Cc1ccc(-n2c(SCC(=O)Nc3cccc4ccccc34)nnc2-c2ccco2)cc1 -4.95%
CCC(CO)Nc1cccc2c1S(=O)(=O)N(Cc1cn(Cc3ccccc3C(F)(F)F)nn1)Cc1ccccc1O2 (configuration not stated) 7.92%
Cc1cccc(C)c1NC(=O)COC(=O)c1c(C)nn(-c2ccccc2)c1C 2.02%
O=S1(=O)c2ccc(Br)cc2OC[C@@H](Cc2ccccc2)N1Cc1cn(Cc2ccco2)nn1 -0.13%
COc1ccc(C2CC=C(C(=O)O)C(c3ccccc3F)N2S(=O)(=O)c2ccc(C)cc2)cc1OC (configuration not stated) -2.16%
O=C(NC1CCCC1)C1CSCCS(=O)(=O)N1Cc1ccccc1 (configuration not stated) -3.54%
NS(=O)(=O)c1ccc(NC(=S)NNC(=O)c2cccs2)cc1 4.71%
CCCCn1c(=S)[nH]c2cc(S(=O)(=O)N3CCCCC3)ccc21 8.16%
CC(=O)OCCN1CCCC12CCC(c1ccccc1)CC2 (configuration not stated) -7.94%
O=C(N/N=C1\CCSC1)c1cc(Cl)ccc1O 8.12%
COP(=O)(O)CNC(=O)OCc1ccccc1 0.82%
Nn1c(SCC(=O)Nc2cccc3ccccc23)nnc1-c1cc(-c2ccc(F)cc2)n[nH]1 -0.5%
CC(C)(C)OC(=O)NCc1cc(F)ccc1/C=C/S(=O)(=O)NCCc1ccccc1 -1.86%
CC(C)=CCc1ccc(O)c(=O)cc1C(C)C 6.87%
COc1ccc(C2Nc3ccccc3C(=O)N2Cc2cccs2)cc1COc1c(C)cccc1C (configuration not stated) -4.49%
C[C@@H](NC(=O)c1ccccc1OCC(=O)Nc1ccc(I)cc1)C(=O)N(C)Cc1ccccc1 -10.2%
CC(=O)O[C@@]1(C(C)=O)CCC2[C@H]3C=C(C)C4=CC(=O)CC[C@@]4(C)C3CC[C@]21C (some centres not stated) 4.07%
O=C(CCCCCN1C(=O)C2C3C=CC(C3)C2C1=O)Nc1ccccc1 (configuration not stated) 0.48%
COc1ccc(CCNc2nc3ccc(C)cc3n3cnnc23)cc1OC -5.53%
CCN(C(=O)COC(=O)c1cc(S(=O)(=O)N2CCc3ccccc32)ccc1OC)C1CCS(=O)(=O)C1 (configuration not stated) -1.8%
c1csc(-c2nnc(SCc3nc4ccccc4[nH]3)o2)c1 -0.76%
COC(CNC(=O)[C@H](Cc1ccccc1)NC1(C(=O)NC2CCCCC2)CCCCC1)OC 8.17%
O=C1CCCC(O)=C1N=Nc1ccc2ncsc2c1 4.95%
CCCCC[C@H](C)N1C[C@@H](COCc2ccccc2)Oc2cc(N3CCC[C@@H]3CO)ccc2S1(=O)=O 2.79%
Cc1ccc2c(c1)C1CN(C)CCC1N2C(=O)c1ccccc1NS(=O)(=O)c1ccc(F)cc1C (configuration not stated) -4.94%
CC(=N\NC(=O)c1cc(Br)ccc1O)/C(=N/O)C(=O)Nc1ccccc1 9.77%
CC1(C)CC(=O)C(N=Nc2ccc(S(=O)(=O)N3CCCCCC3)cc2)=C(O)C1 -6.58%
Cc1cc2ccccn2c1C(=O)c1cccc(S(=O)(=O)N2CCOCC2)c1 -6.52%
CCc1ccc(N(CC)c2ncnc3nc[nH]c23)cc1 -3.78%
COc1ccc(C(=O)OCCN2CCN(C3CN(Cc4cn(Cc5ccccc5F)nn4)S(=O)(=O)C3)CC2)cc1OC (configuration not stated) 3.42%
COC(=O)[C@]12C[C@H](CC(=O)NCc3cccs3)C(=O)N(CCc3ccc(OC)c(OC)c3)C1=C[C@H](C(C)C)O[C@@H]2C1CC1 9.66%
COc1ccccc1/C=C/CN1CCC(CO)(Cc2ccccc2)CC1 -3.81%
CCN(/N=C/c1ccc(N(C)C)cc1)c1nc2ccccc2[nH]1 4.94%
Cc1ccc(-n2c(SCC(=O)Nc3ccc(S(=O)(=O)Nc4nccs4)cc3)nnc2-c2ccccn2)cc1 -6.07%
O=C(CSc1nnc(-c2ccccc2)n1Cc1ccco1)Nc1ccccc1-c1ccccc1 -6.96%
O=C1C(=O)N(Cc2ccc(-c3ccsc3)cc2)c2ccc(OC(F)(F)F)cc21 4.4%
CCOC(=O)c1ccc(NNC(C)=O)c([N+](=O)[O-])c1 3.08%
O=C(Nc1ccc(Br)cc1)OCCN1C(=O)CCC12CCC(c1ccccc1)CC2 (configuration not stated) 2.49%
COC(=O)c1cc(S(=O)(=O)N2CCN(c3ccccc3C)CC2)cn1C 2.1%
COc1ccccc1CCC(=O)NNC(=O)c1ccncc1 -7.13%
CCCCNC(=O)C[C@@H]1C(=O)N(CCc2ccc(Cl)cc2)C2=CCCC[C@]21C(=O)OCC -0.15%
O=C(NC1CCCCN(Cc2ccc(Cl)cc2)C1=O)c1ccc(Br)cc1 (configuration not stated) -3.06%
CC(C)N1CCCCC(NC(=O)C(C)(C)C)C1=O (configuration not stated) -4.73%
COC(=O)[C@]12C[C@H](CC(=O)N3CCOCC3)C(=O)N(Cc3ccc(Cl)cc3Cl)C1=C[C@H](C(C)C)O[C@@H]2C1CC1 7.42%
Cc1ccc(S(=O)(=O)N2CCC(C(=O)OCC(=O)N(C)c3ccccc3)CC2)cc1C -1.79%
